Data reported in PubChem BioAssay (EPA / NIEHS).
Results filed as inconclusive are left out. Calls of active or inactive are those of the source. How the source made its calls: active means hit-call score of the fitted dose curve at least 0.9, where 1 is the maximum; inconclusive means response in the unintended direction; inactive means score below 0.9.

Target: Estrogen receptor beta (Homo sapiens) (UniProt Q92731)
Assay: OT_ER_ERbERb_0480: Odyssey Thera (OT) 8-hour HEK293T Protein-Complementation Assay for Estrogen Receptor-beta/-beta Homodimer (AID 2283357);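 further: active means signal gain over DMSO baseline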
Outline: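 Cells (HEK293T, stable ER-beta LBD PCA pair) are treated 8 hours, fixed and Draq5-stained; signal is fluorescence intensity increase relative to vehicle, fitted in the gain direction.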

Estrogen receptor beta (Homo sapiens), sequence (Q92731 whole entry, looked up): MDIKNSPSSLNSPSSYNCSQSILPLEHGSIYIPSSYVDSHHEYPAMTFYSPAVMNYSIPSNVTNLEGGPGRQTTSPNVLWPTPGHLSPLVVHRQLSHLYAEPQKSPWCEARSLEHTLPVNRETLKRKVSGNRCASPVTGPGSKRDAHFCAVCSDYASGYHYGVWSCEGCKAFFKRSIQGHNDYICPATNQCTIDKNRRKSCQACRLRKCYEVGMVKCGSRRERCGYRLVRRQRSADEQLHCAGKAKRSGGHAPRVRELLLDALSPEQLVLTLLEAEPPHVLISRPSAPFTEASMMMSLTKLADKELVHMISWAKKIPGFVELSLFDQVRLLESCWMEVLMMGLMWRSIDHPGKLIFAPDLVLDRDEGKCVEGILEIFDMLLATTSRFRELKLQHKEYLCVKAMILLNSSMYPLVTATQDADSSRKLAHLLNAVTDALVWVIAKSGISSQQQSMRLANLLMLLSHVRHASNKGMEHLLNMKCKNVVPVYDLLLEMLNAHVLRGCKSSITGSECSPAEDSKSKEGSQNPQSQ

Row | SMILES | outcome | AC50
1 | CCCCCC(CO)CCC (stereo not drawn) | inactive | –
2 | CC(C)CCCCCCCOC(=O)c1ccc(C(=O)OCCCCCCCC(C)C)c(C(=O)OCCCCCCCC(C)C)c1 | inactive | –
3 | OC1OC[C@@H](O)[C@H](O)[C@H]1O (stereo partly drawn) | inactive | –
4 | CC(C)=CCCC(C)=CCCC(C)=CCO | inactive | –
5 | CCC(=O)/C=C/C1C(C)=CCCC1(C)C (stereo not drawn) | inactive | –
6 | O=C(Cl)c1cccc(C(=O)Cl)c1 | inactive | –
7 | CCCCCCCCCCN | inactive | –
8 | CCCC/C=C\CCCCCCCCCC=O | inactive | –
9 | COc1c(Cl)c(Cl)c(Cl)c(Cl)c1Cl | – | 41.8 µM (active)
10 | CCCCCOC(=O)CCC | inactive | –
11 | O=C(Oc1ccccc1)c1ccc(O)cc1 | – | 2.42 µM (active)
12 | CC(C)(C#N)c1cc(Cn2cncn2)cc(C(C)(C)C#N)c1 | inactive | –
13 | CCCCCCCCCCCCCCCC(=O)O | inactive | –
